PubChem BioAssay AID743126 (The Scripps Research Institute Molecular Screening Center, 2013)
About 2,100 (0.57%) of roughly 370,000 compounds were called active. Shown is part of a subset that was picked to be rich in actives. A number with no mark means an inactive call.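 The calls were made as follows: active = inhibition above mean plus 3 SD of compounds lying within the high and low control bounds (cut at about 19% in these data); inactive = the rest.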

What follows are molecules tested against Group 3 secretory phospholipase A2 (Homo sapiens) (UniProt Q9NZ20) (assay: human group III sPLA2 inhibitors, primary screen, biochemical, QFRET, BODIPY PC-A2 liposome substrate (AID 743126;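 also: 0% = median of test compound wells and 100% = no enzyme DMSO wells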)). Details: QFRET BODIPY PC-A2 liposome hydrolysis, fluorescence; at 12.2 µM; stronger effect = higher value.
Sequence of Group 3 secretory phospholipase A2 (Homo sapiens) (Q9NZ20 whole entry, looked up): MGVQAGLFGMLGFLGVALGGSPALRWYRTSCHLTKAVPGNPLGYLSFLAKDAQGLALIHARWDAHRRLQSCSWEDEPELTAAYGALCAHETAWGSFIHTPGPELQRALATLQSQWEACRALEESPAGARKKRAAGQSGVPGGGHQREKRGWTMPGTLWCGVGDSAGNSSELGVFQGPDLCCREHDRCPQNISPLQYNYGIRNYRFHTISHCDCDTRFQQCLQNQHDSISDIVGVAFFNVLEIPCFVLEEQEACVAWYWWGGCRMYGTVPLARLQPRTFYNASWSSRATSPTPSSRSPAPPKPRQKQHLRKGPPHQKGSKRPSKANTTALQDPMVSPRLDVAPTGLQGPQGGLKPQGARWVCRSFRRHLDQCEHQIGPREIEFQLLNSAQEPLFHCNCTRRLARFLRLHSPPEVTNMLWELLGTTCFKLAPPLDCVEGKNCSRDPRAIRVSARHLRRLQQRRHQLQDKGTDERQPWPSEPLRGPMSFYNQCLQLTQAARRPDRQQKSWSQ
In the case of `CC(=O)O[C@@]1(C(C)=O)CCC2[C@H]3C=C(C)C4=CC(=O)CC[C@@]4(C)C3CC[C@]21C` (stereo partly drawn), the inhibition is reported as 14%. `Cc1ccc(NC(=O)Cc2cccc(F)c2)c(S(=O)(=O)N2CCOCC2)c1` was tested, and the inhibition was -2.31%. `CCOC(=O)C(=Cc1ccccc1)C(=O)c1ccccc1` gave an inhibition of 8.51%. `COCCN(C(=O)c1ccco1)c1nnc(-c2ccc(OC)cc2)s1` showed an inhibition of -1.24%. Work on `O=C(CN1CCC(NC(=O)NCc2ccccc2)CC1)Nc1ccc2c(c1)OCCO2` yielded an inhibition of 4.02%. `CC(NC(=O)COC(=O)Cn1cc(C(F)(F)F)ccc1=O)c1ccccc1` (stereo not drawn) was tested, and the inhibition was 19.8% (active). Molecule `Cc1ccc(-n2c(SCC(=O)Nc3cccc4ccccc34)nnc2-c2ccccn2)cc1` has an inhibition of -5.54%. In the case of `O=C(Nc1ccccc1)N1CCN(Cc2nc3ccccc3c(=O)[nH]2)CC1`, the inhibition is reported as 7.43%. In the case of `COc1ccc2c(C(C)c3ccc(N)cc3)cn(C)c2c1` (stereo not drawn), the inhibition is reported as 9.83%. `Cc1ccc(C(=O)CSc2nc3ccccc3c(=O)n2N)o1` was tested, and the inhibition was -0.69%. For `CCn1c(SCC(=O)Nc2ccccc2F)nc2c(c1=O)SC(C)C2` (stereo not drawn), the inhibition was 0.02%. In the case of `O=C(NC1CCC1)c1ccc(C#CC2CC2)cn1`, the inhibition is reported as 8.79%. `C=CCN1C(=O)[C@@H](CC(=O)N2CCN(C(=O)c3ccco3)CC2)[C@]2(C(=O)OC)CCCCC=C12` showed an inhibition of 13.7%. `COc1cccc(Nc2nnc(SCC(=O)N3CC(C)OC(C)C3)s2)c1` (stereo not drawn) gave an inhibition of 13.8%. `NC(Cc1ccc(F)cc1)c1csc(Nc2nncc3ccccc23)n1` (stereo not drawn) was tested, and the inhibition was 9.76%. In the case of `COc1cc(OC)cc(-c2nc3nc(C)c(CCC(=O)NCc4ccco4)c(C)n3n2)c1`, the inhibition is reported as 9.12%. In the case of `CC(=O)c1ccc(Nc2nc(C(N)c3ccccc3Cl)cs2)cc1` (stereo not drawn), the inhibition is reported as -4.25%. In the case of `COc1ccc(S[C@]2(C(=O)N(C)C)CC(=O)N(c3ccc(OC)cc3)[C@@H]2c2ccc(OC)cc2)cc1`, the inhibition is reported as -13.3%. For `C/C(=N/NC(=O)c1cc(Cl)ccc1O)C12CC3CC(CC(C3)C1)C2`, the inhibition was 22.8% (active). For `C[C@@H]1COc2cccc(N3CCCC3)c2S(=O)(=O)N1C`, the inhibition was 2.99%. For `COc1ccccc1OCc1nnc(SCC(N)=O)n1-c1ccccc1`, the inhibition was 1.71%. In the case of `CN(C)c1ccc(NC(=O)NC2CCCCN(Cc3ccc(Cl)cc3)C2=O)cc1` (stereo not drawn), the inhibition is reported as 20.4% (active). With `CCOC(=O)c1cccc(NC(=O)CN(C)S(=O)(=O)c2ccc(-c3cocn3)s2)c1` the inhibition was -2.93%. For `NC(c1csc(NC(=O)Nc2cccc(C(F)(F)F)c2)n1)C1CCCCC1` (stereo not drawn), the inhibition was 6.78%. For `O=C(NNC(=S)NC(=O)c1cn(-c2ccccc2)nc1-c1ccccc1)c1ccncc1`, the inhibition was 19.6% (active). For `CC(c1c[nH]c2ccccc12)c1c(-c2ccccc2)n(C)c2ccccc12` (stereo not drawn), the inhibition was -21.1%. In the case of `C/C(=N\Nc1ccc(Cl)nn1)c1ccccc1O`, the inhibition is reported as 23.4% (active). With `COc1cc(/C=C/C(=O)n2cnc3ccccc32)cc(OC)c1OC` the inhibition was 11.9%. `Nc1[nH]c(/C=C2/CCCCC2n2[nH]c(=O)n(-c3ccccc3)c2=O)c(Cc2ccccc2)[n+]1Cc1ccccc1` (stereo not drawn) was tested, and the inhibition was -5.57%. `Cc1c(NC(=S)NCc2ccc(F)cc2)cccc1[N+](=O)[O-]` was tested, and the inhibition was 19.5% (active). In the case of `COC(=O)c1ccc2nc(-c3ccccc3)c(Cc3ccc(OC)cc3C)n2c1`, the inhibition is reported as -8.3%. In the case of `CC(=O)Nc1nc2ncccn2c1-c1ccc(C(F)(F)F)cc1`, the inhibition is reported as 11.9%. Work on `CSc1ccc(NC(=O)N2CC(C)OC(C)C2)cc1` (stereo not drawn) yielded an inhibition of 10.2%. Molecule `CCCCOCCCNC(=O)C[C@H]1C[C@@]2(C(=O)OC)C(=C[C@H](COCc3ccccc3)O[C@@H]2C)N(Cc2cccc3ccccc23)C1=O` has an inhibition of -20.5%. Molecule `Nn1c(SCC(=O)Nc2cccc3ccccc23)nnc1-c1cc(-c2ccc(F)cc2)n[nH]1` has an inhibition of -0.61%. `Nn1c(SCC(=O)Nc2ccc(S(N)(=O)=O)cc2)nnc1-c1n[nH]c2c1CCC2` showed an inhibition of 9.17%. For `CSC1=NN(c2ccccc2)CN(c2ccccc2)N1C`, the inhibition was 21.7% (active). For `COc1ccnc2c1c(=O)n(Cc1cccc(F)c1)c(=O)n2C`, the inhibition was 0.58%. For `COc1cccc(N(C)C(=O)[C@@H](C)[C@@H](O)c2ccc3ccccc3c2)c1`, the inhibition was -10.3%. Molecule `C=CCN1C(=O)[C@@H](CC(=O)NCC2CCCCC2)[C@]2(C(=O)OC)CCCCC=C12` has an inhibition of -6.71%. Work on `O=C(CCc1c[nH]c2ccccc12)NCCOc1ccccc1` yielded an inhibition of -37%. With `O=C(COC(=O)c1ccccc1Cl)NC1CCCCCCC1` the inhibition was 5.22%. `CSc1ccc(NC(=O)/C=C/C(=O)O)cc1` was tested, and the inhibition was 22.1% (active). `CCOC(=O)C1(Cc2cccc(OC)c2)CCN(C(C)COC)CC1` (stereo not drawn) was tested, and the inhibition was -1.08%. `Fc1ccccc1Cc1ccc(Cl)nn1` was tested, and the inhibition was 9.12%. Molecule `Cc1ccc(-n2c(COc3ccccc3)nnc2SCC(=O)Nc2ccc3c(c2)OCCO3)cc1` has an inhibition of -18.3%. With `O=C(NNC(=S)Nc1ccc(F)cc1)[C@H]1C[C@@H]1c1ccccc1` the inhibition was 24% (active). Molecule `CCCCCCCCNS(=O)(=O)/C=C/c1cc(C)ccc1CNC(=O)OC(C)(C)C` has an inhibition of -4.97%. `Cc1ccc(NC(=O)CN(C)Cc2ccc(F)cc2)c([N+](=O)[O-])c1` was tested, and the inhibition was -1.08%. In the case of `Cc1ccc(C2CC(c3cccc(Br)c3)n3nc(N)nc3N2)cc1` (stereo not drawn), the inhibition is reported as 9.36%. In the case of `O=C(CSc1nc2ccccc2s1)NN=Cc1ccc(O)cc1O`, the inhibition is reported as -23%. For `COc1ccc(Cn2cc(CN3[C@@H](CC(C)C)COc4cc(Br)ccc4S3(=O)=O)nn2)cc1`, the inhibition was 6.77%. With `COc1ccc(NC(=O)C2C3C=CC(C3)C2C(=O)NCc2ccccn2)c(OC)c1` (stereo not drawn) the inhibition was 20.6% (active). For `Cc1ccc(-c2nc(C3CCCN(S(=O)(=O)c4ccc(Br)s4)C3)no2)cc1` (stereo not drawn), the inhibition was 7.46%. `CC(NS(=O)(=O)c1ccc(OCC(=O)N2CCCC2)cc1)c1ccccc1` (stereo not drawn) showed an inhibition of 5.02%. Molecule `COc1ccc(-n2c(SCC(=O)Nc3ccc(C)c(Cl)c3)nc3ccccc3c2=O)cc1` has an inhibition of 14.2%. Work on `C=CCn1c(SCC(=O)NC)nnc1C12CC3CC(CC(C3)C1)C2` yielded an inhibition of 0.19%. Work on `O=C(NCCCc1ccccc1)[C@H](Cc1ccccc1)NC1(C(=O)NCCc2c[nH]c3ccccc23)CCC1` yielded an inhibition of -86.7%. For `CC(C)OC(=O)CC(=O)CC(O)c1cccc([N+](=O)[O-])c1` (stereo not drawn), the inhibition was -28%. `Brc1ccc(C2CC(c3ccccc3)=Nc3ccccc3N2)cc1` (stereo not drawn) showed an inhibition of -5.39%. Molecule `CC(C)(C)c1ccc(C(=O)Nc2cc(Cl)c(Br)cc2C(=O)O)cc1` has an inhibition of -12.9%. Work on `c1csc(-c2nnc(SCc3nc4ccccc4[nH]3)o2)c1` yielded an inhibition of -4.46%. For `C#CCNC(=O)C[C@H]1C[C@@]2(C(=O)OC)C(=C[C@H](C(C)C)O[C@@H]2C2CC2)N(Cc2ccco2)C1=O`, the inhibition was 3.7%. With `O=C(Nc1cccc(F)c1)c1cc(-c2ccco2)nc2ccccc12` the inhibition was 23.6% (active). With `NC(c1csc(NC(=O)Nc2ccccc2Oc2ccccc2)n1)c1ccccc1Cl` (stereo not drawn) the inhibition was 24.4% (active). `CCCCNC(=O)C[C@H]1C[C@@]2(C(=O)OC)C(=C[C@H](COCc3ccccc3)O[C@@H]2C)N(Cc2ccc(Cl)cc2Cl)C1=O` gave an inhibition of -3.1%. Work on `C=CCN1C(C(=O)OC)CN(Cc2cn(Cc3ccccc3)nn2)CCS1(=O)=O` (stereo not drawn) yielded an inhibition of 1.48%. Molecule `Cc1c(C(C)c2ccccc2O)[nH]c2ccccc12` (stereo not drawn) has an inhibition of -10.4%. For `COc1ccc(C2CC(c3ccc(Cl)cc3Cl)Nc3nc(N)nn32)cc1OC` (stereo not drawn), the inhibition was 0.41%. In the case of `COc1ccc(C(=O)NCCSc2ccccc2C)cc1`, the inhibition is reported as -6.45%. `CC(C(=O)Nc1ccccc1-c1ccccc1)N1CCOCC1` (stereo not drawn) was tested, and the inhibition was 19.6% (active). Work on `CC(C)C(C#CC1CC1)N(Cc1ccc2c(c1)OCO2)C(N)=NC(=O)/C=C/c1cccc(C(F)(F)F)c1` (stereo not drawn) yielded an inhibition of 3.76%. In the case of `Cc1cc(=O)[nH]c(SCC(=O)Nc2ccc(Cl)cc2C)n1`, the inhibition is reported as 1.76%. For `O=C(Nc1cccc(Cl)c1)OC1CC2CC1[C@H]1CCCCN1[C@H]2Cc1ccccc1` (stereo partly drawn), the inhibition was -3.5%. For `O=C(CCl)NC1CCCCN(Cc2cccc(C(F)(F)F)c2)C1=O` (stereo not drawn), the inhibition was 7.99%. For `CC(Oc1ccc2ccccc2c1)C(=O)NNC(=S)NC(=O)c1ccco1` (stereo not drawn), the inhibition was 20% (active). Molecule `COC(=O)c1cc(S(=O)(=O)N2CCN(c3ccccc3C)CC2)cn1C` has an inhibition of 1.56%. In the case of `Cn1cc(Cl)c(C(=O)NNC(=S)Nc2cccc(Cl)c2)n1`, the inhibition is reported as 42.2% (active). `COc1cccc(CNC(=O)C2CCN(S(=O)(=O)c3cccc4cccnc34)CC2)c1` gave an inhibition of -1%. For `C=CC[n+]1c(-c2ccc(C)cc2)csc1NNC(=O)Nc1ccccc1`, the inhibition was 2.33%. In the case of `CC(C)=C1C2CCC1C1C(=O)N(NC(=O)c3ccco3)C(=O)C21` (stereo not drawn), the inhibition is reported as 0.15%. In the case of `CC1CCN(c2ccc(C(=O)O)cc2NS(=O)(=O)c2ccc(Br)s2)CC1`, the inhibition is reported as -18.5%. With `CC[C@]1(O)C[C@@H]2CN(CCc3c([nH]c4ccccc34)[C@@](C(=O)OC)(c3cc4c(cc3OC)N(C)[C@H]3[C@@](O)(C(=O)OC)[C@H](OC(C)=O)[C@]5(CC)C=CCN6CC[C@]43[C@@H]65)C2)C1` the inhibition was 24.8% (active). `Cc1cc(C)nc(NC(=S)N2CCN(c3ccc(C(F)(F)F)cn3)CC2)c1` was tested, and the inhibition was 11.2%. `CCOC(=O)[C@]12CCCCC/C=C\1N(Cc1ccc(OC)cc1)C(=O)[C@H]2CC(=O)NCc1ccc(C)o1` was tested, and the inhibition was -4.43%. With `CCc1cccc(CC)c1NC(=S)NCc1ccc2[nH]c(C)cc2c1` the inhibition was 20.3% (active). Molecule `CCCCNC(=O)C[C@@H]1C(=O)N(CCc2ccc(Cl)cc2)C2=CCCC[C@]21C(=O)OCC` has an inhibition of -11%. In the case of `O=C(CSc1nnc(-c2ccccc2)n1Cc1ccco1)Nc1ccccc1-c1ccccc1`, the inhibition is reported as -10.1%.
